Inconclusive results are not listed. Some structures have more than one record in an assay (separate samples or runs), and their calls can disagree. Activity calls are given as the source filed them. Rule for the calls, unless noted: active = hit-call score of the fitted dose curve at least 0.9, where 1 is the maximum; inconclusive = response in the unintended direction; inactive = score below 0.9.
Columns and labels:
[1] = ATG_PPRE_CIS: Attagene CIS-FACTORIAL HepG2 Assay for human Peroxisome Proliferator-activated Response Element (PPRE) (AID 2282958; active = hit-call score of the fitted dose curve at least 0.9, where 1 is the maximum; inactive = score below 0.9); conditions: HepG2 PPRE cis-element reporter, Attagene transcription factor profiling; actives raise or lower the signal
Outline: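 HepG2, transient MRTU transfection (cis promoter elements, endogenous TFs). 24 h dosing. RNA → oligo(dT) RT → PCR → 6-FAM primer extension → HpaI digest → CE. Bidirectional fit vs DMSO.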

[2] = molecular target: Nuclear receptor subfamily 1 group I member 3 (Homo sapiens) (UniProt Q14994); test: ATG_CAR_TRANS: Attagene TRANS-FACTORIAL HepG2 Assay for human Constitutive Androstane Receptor (CAR) (AID 2282969); conditions: HepG2 Attagene TRANS-FACTORIAL CAR reporter;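 note: activators raise reporter mRNA above DMSO so AC50 marks induction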
Outline: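 Readout is reporter mRNA induction, quantified by fluorescent primer extension and capillary electrophoresis after RT-PCR. Cells were HepG2 transiently carrying chimeric NR-Gal4 constructs with GAL4-UAS reporters, treated for 24 h; activity scored upward from DMSO.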

[3] = molecular target: Oxysterols receptor LXR-alpha (Homo sapiens) (UniProt Q13133); test: ATG_LXRa_TRANS: Attagene TRANS-FACTORIAL HepG2 Assay for human Liver X Receptor alpha (LXRa) (AID 2282980); conditions: HepG2 Attagene TRANS reporter, LXRa transactivation
Outline: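 In this multiplexed TRANS system, compounds act on HepG2 cells carrying GAL4-UAS reporter units and a receptor-GAL4 fusion for 24 h. Induced reporter RNA is amplified, fluorescently labelled and sized by capillary electrophoresis, with DMSO as baseline.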

[4] = molecular target: human Peroxisome Proliferator-activated Receptor alpha (PPARa), PPARA (gene 5465) (UniProt Q07869); test: ATG_PPARa_TRANS: Attagene TRANS-FACTORIAL HepG2 Assay for human Peroxisome Proliferator-activated Receptor alpha (PPARa) (AID 2283001)
Outline: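 Read-out is fluorescence of reporter cDNA fragments resolved by capillary electrophoresis after RT-PCR. Human HepG2 liver cells carried transfected PPARa-Gal4 chimera and GAL4-UAS reporter units, treated 24 h; activity scored as increase over DMSO.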

[5] = molecular target: Peroxisome proliferator-activated receptor gamma (Homo sapiens) (UniProt P37231); test: ATG_PPARg_TRANS: Attagene TRANS-FACTORIAL HepG2 Assay for human Peroxisome Proliferator-activated Receptor-gamma (PPARg) (AID 2283007)
Outline: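 Transient transfection of HepG2 with GAL4-UAS-driven reporter units; chemical dosing 24 h; total RNA → oligo(dT) RT → PCR with reporter primers → 6-FAM primer extension → HpaI digest 2 h 37 C → capillary electrophoresis. Positive direction vs DMSO.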

[6] = molecular target: human RAR-related Orphan Receptor beta (RORb), RORB (gene 6096) (UniProt Q92753); test: ATG_RORb_TRANS: Attagene TRANS-FACTORIAL HepG2 Assay for human RAR-related Orphan Receptor beta (RORb) (AID 2283010)
Outline: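 HepG2 cells transiently transfected with GAL4-UAS reporter units expressing chimeric NR-Gal4 protein; reporter mRNA measured 24 h after dosing by RT-PCR, 6-FAM labelling and capillary electrophoresis. Gain-of-signal fitted relative to DMSO baseline.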

[7] = molecular target: human Thyroid Receptor alpha (THRa1), THRA (gene 7067) (UniProt P10827); test: ATG_THRa1_TRANS: Attagene TRANS-FACTORIAL HepG2 Assay for human Thyroid Receptor alpha (THRa1) (AID 2283014)
Outline: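 Measured here is mRNA from a GAL4-UAS reporter in transfected HepG2 cells carrying a Gal4-fused receptor, 24 h post-dose. DMSO served as negative control and baseline.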

[8] = TOX21_p53_BLA_p3_viability: Viability Assessment in the Tox21 HCT-116 p53 Agonism Beta-lactamase Assay, Phase 3 (AID 2283593);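 note: cells exposed to compound for 16 h before reading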
Outline: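 Cellular ATP was quantified by CellTiter-Glo luminescence, read after 30 min at room temperature. Beforehand, HCT116 cells (4000/well) received compound 5 h post-seeding, 217-fold diluted from DMSO, then incubated 16 h at 37C.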

[9] = TOX21_p53_BLA_p4_viability: Viability Assessment in the Tox21 HCT-116 p53 Agonism Beta-lactamase Assay, Phase 4 (AID 2283597);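 note: hits lower the luminescence signal meaning cytotoxicity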
Outline: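 Luminescent ATP readout (CellTiter-Glo, 30 min, room temperature) in the same wells as the p53 bla ratio. HCT116 cells were treated for 16 h at 37C with DMSO-dissolved compounds.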

[10] = TOX21_p53_BLA_p5_viability: Viability Assessment in the Tox21 HCT-116 p53 Agonism Beta-lactamase Assay, Phase 5 (AID 2283600)
Outline: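 Seeded cells (4000/well) settle 5 h before compound addition. Plates then incubate 16 h at 37C, receive FRET substrate for 2 h, and finally CellTiter-Glo, with luminescence measured after a 30 min room-temperature incubation.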

[11] = CCTE_Harrill_HTTr_Viability_MCF7: CCTE's 6-hour Cell Viability Assessment for the High-Throughput Transcriptomics (HTTr) Platform, in MCF-7 cells cultured in DMEM + 10% fetal bovine serum, Harrill Lab (AID 2284010; active = hit-call score of the fitted dose curve at least 0.9, where 1 is the maximum; inactive = score below 0.9)
Outline: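 MCF-7 cells in DMEM + 10% FBS, 384-well, exposed 6 h to an eight-point dilution series. Membrane integrity scored by high-content imaging of propidium iodide exclusion; bidirectional fit versus DMSO.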

[12] = CCTE_Harrill_HTTr_Apoptosis_MCF7: CCTE's 6-hour Apoptosis Assessment for the High-Throughput Transcriptomics (HTTr) Platform, in MCF-7 cells cultured in DMEM + 10% fetal bovine serum, Harrill Lab (AID 2284011; active = hit-call score of the fitted dose curve at least 0.9, where 1 is the maximum; inactive = score below 0.9)
Outline: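 Apoptosis in MCF-7 cells grown in DMEM with 10% fetal bovine serum was scored after a six hour exposure by high content imaging of caspase-3/7 activation (CellEvent Caspase 3/7 Green), with DMSO serving as negative control and baseline.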

[13] = molecular target: Bile acid receptor (Homo sapiens) (UniProt Q96RI1); test: ATG_IR1_CIS: Attagene CIS-FACTORIAL HepG2 Assay for human Nuclear Receptor Subfamily 1 Group H Member 4 (NR1H4), IR1 submotif (AID 2282946; active = hit-call score of the fitted dose curve at least 0.9, where 1 is the maximum; inactive = score below 0.9); conditions: IR1 reporter transcription, actives raise or lower the signal
Outline: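 Cells (human HepG2) carry transiently transfected cis-promoter reporter transcription units. Compounds are incubated 24 h, total RNA is reverse-transcribed and amplified, and labelled fragments are resolved by capillary electrophoresis. Curves use DMSO as baseline.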

[14] = ATG_GAL4_TRANS: Attagene TRANS-FACTORIAL HepG2 Assay for GAL4 (Internal Marker) (AID 2282976); conditions: HepG2 Attagene TRANS GAL4 internal marker reporter
Outline: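 Liver HepG2 line bearing multiplexed GAL4-UAS reporter constructs; 24 h chemical treatment. Transcripts were quantified as fluorescent fragments on capillary electrophoresis after RT-PCR and HpaI cut, with activity fitted upward from DMSO.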

[15] = molecular target: Glucocorticoid receptor (Homo sapiens) (UniProt P04150); test: ATG_GR_TRANS: Attagene TRANS-FACTORIAL HepG2 Assay for human Glucocorticoid Receptor (GR) (AID 2282978); conditions: HepG2 Attagene TRANS GR reporter, mRNA transcription;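 note: activators score as hits since higher reporter transcript over DMSO is fitted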
Outline: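 Fluorescent capillary-electrophoresis quantitation of reporter mRNA is the readout, taken 24 h after dosing human HepG2 cells carrying transiently transfected GAL4-UAS reporter units activated by chimeric NR-GAL4 fusions; activity scored as induction over DMSO.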

[16] = molecular target: Oxysterols receptor LXR-beta (Homo sapiens) (UniProt P55055); test: ATG_LXRb_TRANS: Attagene TRANS-FACTORIAL HepG2 Assay for human Liver X Receptor beta (LXRb) (AID 2282981); conditions: HepG2 Attagene TRANS GAL4-LXRb reporter, mRNA
Outline: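 Transient transfection HepG2 (multiplexed RTUs, GAL4-UAS); NR-Gal4 chimera; 24 h exposure; RNA → RT-PCR → 6-FAM primer extension → HpaI → CE; increase vs DMSO.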

[17] = molecular target: Nuclear receptor subfamily 4 group A member 2 (Homo sapiens) (UniProt P43354); test: ATG_NURR1_TRANS: Attagene TRANS-FACTORIAL HepG2 Assay for human Nuclear Receptor Related Protein 1 (NURR1) (AID 2282985); conditions: HepG2 Attagene TRANS reporter, mRNA readout
Outline: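 Transient transfection of HepG2, human liver cells, with multiple GAL4-UAS reporter transcription units. Cells dosed 24 h, RNA isolated, reverse-transcribed, PCR-amplified, FAM-labelled, HpaI-digested, sized by capillary electrophoresis. DMSO served as negative control.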

[18] = ACEA_ER_AUC_viability: ACEA Biosciences xCELLigence Real-Time Cell Analysis on Estrogen Receptor Agonism for Viability (AID 2283782);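 note: continuous compound exposure with impedance area under curve over 80 h; hit means loss of impedance signal meaning reduced cell growth or viability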
Outline: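 T-47D; phenol red-free RPMI1640 + 10% CS-FBS; 8 conc., 1:4 serial, max 100 uM final, ≤0.5% DMSO; n = 2; continuous exposure; impedance monitored to 80 h post-dose; AUC vs DMSO.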

[19] = molecular target: Retinoic acid receptor alpha (Homo sapiens) (UniProt P10276); test: ATG_DR5_RAR_CIS: Attagene CIS-FACTORIAL HepG2 Assay for human Retinoic Acid Receptor Alpha (RARE), DR5 submotif (AID 2282934; active = hit-call score of the fitted dose curve at least 0.9, where 1 is the maximum; inactive = score below 0.9); conditions: HepG2 Attagene cis-factorial RARE DR5 reporter, mRNA; actives raise or lower the signal
Outline: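 HepG2, transient cis-reporter transfection, 24 h exposure. mRNA readout: RT-PCR, FAM label, HpaI cut, capillary electrophoresis. DMSO baseline, gain/loss fitting.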

[20] = molecular target: human RAR-related Orphan Receptor gamma (RORg), RORC (gene 6097) (UniProt P51449); test: ATG_RORg_TRANS: Attagene TRANS-FACTORIAL HepG2 Assay for human RAR-related Orphan Receptor gamma (RORg) (AID 2283011)
Outline: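 Chimeric RORg-Gal4 transactivation in transfected HepG2; 24 h exposure; RT-PCR/capillary electrophoresis readout of reporter mRNA, DMSO baseline.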

human Thyroid Receptor alpha (THRa1), THRA (gene 7067), sequence (P10827 whole entry, looked up, the tested form may be a part): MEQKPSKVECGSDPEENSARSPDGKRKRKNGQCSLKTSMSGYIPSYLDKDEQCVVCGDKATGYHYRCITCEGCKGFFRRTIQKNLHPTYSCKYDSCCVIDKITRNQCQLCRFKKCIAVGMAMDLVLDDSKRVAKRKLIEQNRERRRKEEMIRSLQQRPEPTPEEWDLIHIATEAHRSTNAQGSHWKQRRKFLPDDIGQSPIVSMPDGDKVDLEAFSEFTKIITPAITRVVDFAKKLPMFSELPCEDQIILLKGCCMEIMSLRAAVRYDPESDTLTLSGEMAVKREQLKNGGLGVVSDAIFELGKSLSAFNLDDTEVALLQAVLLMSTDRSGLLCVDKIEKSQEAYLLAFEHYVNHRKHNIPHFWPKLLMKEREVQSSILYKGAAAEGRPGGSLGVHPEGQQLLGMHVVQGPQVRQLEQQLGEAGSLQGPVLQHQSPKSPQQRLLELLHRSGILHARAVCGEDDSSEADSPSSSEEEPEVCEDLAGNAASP
Retinoic acid receptor alpha (Homo sapiens), sequence (P10276 whole entry, looked up): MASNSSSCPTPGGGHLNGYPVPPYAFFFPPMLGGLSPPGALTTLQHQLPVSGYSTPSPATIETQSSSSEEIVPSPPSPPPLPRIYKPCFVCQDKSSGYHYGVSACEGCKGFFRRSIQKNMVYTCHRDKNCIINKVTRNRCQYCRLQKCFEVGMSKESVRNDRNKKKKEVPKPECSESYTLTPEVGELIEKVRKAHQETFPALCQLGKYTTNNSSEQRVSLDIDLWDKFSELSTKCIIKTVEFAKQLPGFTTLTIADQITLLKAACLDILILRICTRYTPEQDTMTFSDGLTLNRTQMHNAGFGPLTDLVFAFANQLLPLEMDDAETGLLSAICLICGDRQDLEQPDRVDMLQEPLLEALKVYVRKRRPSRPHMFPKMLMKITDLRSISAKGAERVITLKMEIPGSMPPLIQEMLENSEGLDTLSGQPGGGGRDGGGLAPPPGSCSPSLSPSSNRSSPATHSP
Nuclear receptor subfamily 4 group A member 2 (Homo sapiens), sequence (P43354 whole entry, looked up, the tested form may be a part): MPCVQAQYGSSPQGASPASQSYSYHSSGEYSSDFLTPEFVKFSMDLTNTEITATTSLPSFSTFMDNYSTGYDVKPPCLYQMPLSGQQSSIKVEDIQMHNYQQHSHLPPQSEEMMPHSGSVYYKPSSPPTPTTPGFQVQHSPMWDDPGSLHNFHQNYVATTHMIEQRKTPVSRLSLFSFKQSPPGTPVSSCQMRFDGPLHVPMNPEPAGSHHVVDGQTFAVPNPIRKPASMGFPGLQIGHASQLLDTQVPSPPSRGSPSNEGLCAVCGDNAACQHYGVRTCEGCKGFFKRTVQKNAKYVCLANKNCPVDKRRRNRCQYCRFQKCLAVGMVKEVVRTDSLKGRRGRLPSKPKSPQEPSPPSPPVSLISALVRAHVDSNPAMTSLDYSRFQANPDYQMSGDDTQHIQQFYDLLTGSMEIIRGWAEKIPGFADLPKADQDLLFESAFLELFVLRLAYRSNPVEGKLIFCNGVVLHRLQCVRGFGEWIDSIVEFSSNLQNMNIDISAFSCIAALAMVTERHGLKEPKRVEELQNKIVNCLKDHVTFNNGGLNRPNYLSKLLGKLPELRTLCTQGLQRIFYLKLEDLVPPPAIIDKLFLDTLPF
Oxysterols receptor LXR-alpha (Homo sapiens), sequence (Q13133 whole entry, looked up, the tested form may be a part): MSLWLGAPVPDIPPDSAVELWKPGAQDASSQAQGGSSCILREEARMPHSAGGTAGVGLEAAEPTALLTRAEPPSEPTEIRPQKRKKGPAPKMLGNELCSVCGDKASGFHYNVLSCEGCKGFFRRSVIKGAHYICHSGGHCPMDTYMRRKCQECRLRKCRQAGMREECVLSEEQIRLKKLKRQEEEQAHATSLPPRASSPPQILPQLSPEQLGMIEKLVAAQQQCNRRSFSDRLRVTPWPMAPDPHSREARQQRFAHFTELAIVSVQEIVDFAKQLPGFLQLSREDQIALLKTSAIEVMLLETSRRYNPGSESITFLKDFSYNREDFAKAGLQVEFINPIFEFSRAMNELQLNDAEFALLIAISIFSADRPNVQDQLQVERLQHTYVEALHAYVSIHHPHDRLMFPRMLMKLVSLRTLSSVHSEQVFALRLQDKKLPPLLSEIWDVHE
Glucocorticoid receptor (Homo sapiens), sequence (P04150 whole entry, looked up, the tested form may be a part): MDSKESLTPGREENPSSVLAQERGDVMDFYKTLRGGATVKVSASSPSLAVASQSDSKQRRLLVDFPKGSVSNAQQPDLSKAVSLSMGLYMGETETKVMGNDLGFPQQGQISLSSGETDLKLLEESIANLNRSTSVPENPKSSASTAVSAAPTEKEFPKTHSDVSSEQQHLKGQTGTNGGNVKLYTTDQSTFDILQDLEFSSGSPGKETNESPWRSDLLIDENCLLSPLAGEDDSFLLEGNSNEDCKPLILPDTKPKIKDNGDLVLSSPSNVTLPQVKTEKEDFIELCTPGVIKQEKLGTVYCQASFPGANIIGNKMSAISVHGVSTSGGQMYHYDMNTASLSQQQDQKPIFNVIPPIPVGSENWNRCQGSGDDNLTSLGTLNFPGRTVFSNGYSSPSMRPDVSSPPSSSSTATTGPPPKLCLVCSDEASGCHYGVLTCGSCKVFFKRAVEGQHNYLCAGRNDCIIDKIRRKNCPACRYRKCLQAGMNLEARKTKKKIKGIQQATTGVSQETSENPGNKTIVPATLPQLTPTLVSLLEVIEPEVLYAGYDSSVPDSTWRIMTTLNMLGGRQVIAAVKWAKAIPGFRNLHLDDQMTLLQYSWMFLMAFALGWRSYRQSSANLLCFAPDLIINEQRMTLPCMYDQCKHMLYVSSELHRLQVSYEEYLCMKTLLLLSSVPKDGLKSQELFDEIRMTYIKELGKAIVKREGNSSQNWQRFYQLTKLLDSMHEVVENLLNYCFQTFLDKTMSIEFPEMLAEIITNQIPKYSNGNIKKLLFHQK
Peroxisome proliferator-activated receptor gamma (Homo sapiens), sequence (P37231 whole entry, looked up, the tested form may be a part): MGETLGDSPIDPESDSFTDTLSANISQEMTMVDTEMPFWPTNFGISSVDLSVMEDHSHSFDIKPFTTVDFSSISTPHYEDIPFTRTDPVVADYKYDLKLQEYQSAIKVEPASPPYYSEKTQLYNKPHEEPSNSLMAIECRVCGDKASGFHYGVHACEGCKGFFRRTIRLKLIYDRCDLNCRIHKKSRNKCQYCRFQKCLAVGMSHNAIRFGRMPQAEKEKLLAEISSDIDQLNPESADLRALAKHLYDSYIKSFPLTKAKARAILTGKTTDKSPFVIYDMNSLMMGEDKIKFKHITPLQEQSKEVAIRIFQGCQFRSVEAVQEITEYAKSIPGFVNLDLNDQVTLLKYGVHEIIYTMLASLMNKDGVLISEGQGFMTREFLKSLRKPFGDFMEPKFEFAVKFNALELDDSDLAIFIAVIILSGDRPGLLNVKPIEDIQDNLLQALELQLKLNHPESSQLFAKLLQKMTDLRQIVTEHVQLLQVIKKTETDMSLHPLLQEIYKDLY
Nuclear receptor subfamily 1 group I member 3 (Homo sapiens), sequence (Q14994 whole entry, looked up, the tested form may be a part): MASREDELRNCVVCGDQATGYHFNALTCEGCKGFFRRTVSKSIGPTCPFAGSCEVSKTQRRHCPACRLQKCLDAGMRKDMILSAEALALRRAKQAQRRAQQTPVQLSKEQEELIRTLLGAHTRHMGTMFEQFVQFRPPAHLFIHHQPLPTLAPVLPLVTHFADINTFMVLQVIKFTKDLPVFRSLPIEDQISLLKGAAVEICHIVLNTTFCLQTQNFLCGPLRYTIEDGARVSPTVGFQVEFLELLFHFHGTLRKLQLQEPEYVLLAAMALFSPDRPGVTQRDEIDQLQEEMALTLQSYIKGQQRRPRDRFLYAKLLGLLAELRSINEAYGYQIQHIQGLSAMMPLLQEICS
Bile acid receptor (Homo sapiens), sequence (Q96RI1 whole entry, looked up, the tested form may be a part): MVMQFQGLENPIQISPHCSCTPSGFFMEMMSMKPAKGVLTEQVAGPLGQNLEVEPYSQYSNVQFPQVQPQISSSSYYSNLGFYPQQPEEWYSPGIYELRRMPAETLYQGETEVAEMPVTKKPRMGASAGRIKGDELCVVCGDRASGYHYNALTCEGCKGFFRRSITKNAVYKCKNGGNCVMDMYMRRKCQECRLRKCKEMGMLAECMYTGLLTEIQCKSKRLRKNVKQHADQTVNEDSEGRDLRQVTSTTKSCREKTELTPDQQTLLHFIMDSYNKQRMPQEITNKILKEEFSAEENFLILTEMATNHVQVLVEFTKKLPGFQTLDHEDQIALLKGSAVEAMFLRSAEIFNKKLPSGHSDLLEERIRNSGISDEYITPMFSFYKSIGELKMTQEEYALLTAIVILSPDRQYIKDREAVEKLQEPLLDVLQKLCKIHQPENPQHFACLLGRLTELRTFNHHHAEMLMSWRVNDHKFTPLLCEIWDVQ
human RAR-related Orphan Receptor beta (RORb), RORB (gene 6096), sequence (Q92753 whole entry, looked up, the tested form may be a part): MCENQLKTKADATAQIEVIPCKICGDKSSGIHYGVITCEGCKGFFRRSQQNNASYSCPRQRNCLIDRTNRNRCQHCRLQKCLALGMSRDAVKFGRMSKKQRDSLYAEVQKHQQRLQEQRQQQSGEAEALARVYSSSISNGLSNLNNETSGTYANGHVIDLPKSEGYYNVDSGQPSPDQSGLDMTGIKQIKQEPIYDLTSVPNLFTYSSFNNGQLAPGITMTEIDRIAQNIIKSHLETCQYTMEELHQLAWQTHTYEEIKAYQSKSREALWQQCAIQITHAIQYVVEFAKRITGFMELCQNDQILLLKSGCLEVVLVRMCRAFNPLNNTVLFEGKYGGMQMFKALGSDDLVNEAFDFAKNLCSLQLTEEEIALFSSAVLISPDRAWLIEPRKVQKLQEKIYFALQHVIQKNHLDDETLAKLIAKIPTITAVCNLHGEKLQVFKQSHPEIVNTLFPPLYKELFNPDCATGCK

## CC1=C(CC(=O)O)c2cc(F)ccc2/C1=C\c1ccc(S(C)=O)cc1 (stereo not given)
[1]
  outcome: inactive
[2]
  outcome: inactive
[3]
  outcome: inactive
[4]
  outcome: inactive
[5]
  AC50: 24.2 µM (active)
[6]
  outcome: inactive
[7]
  outcome: inactive
[8]
  outcome: inactive
[9]
  outcome: inactive
[10]
  outcome: inactive
[11]
  outcome: inactive
[12]
  outcome: inactive

## O=C(O)Cc1c[nH]c2ccccc12
[13]
  outcome: inactive
[2]
  outcome: inactive
[14]
  outcome: inactive
[15]
  outcome: inactive
[3]
  outcome: inactive
[16]
  outcome: inactive
[17]
  outcome: inactive
[4]
  outcome: inactive
[8]
  outcome: inactive
[9]
  outcome: inactive
[10]
  outcome: inactive
[18]
  outcome: inactive
[11]
  outcome: inactive
[12]
  outcome: inactive

## O=C(OCc1ccccc1)c1ccccc1
[19]
  outcome: inactive
[13]
  outcome: inactive
[1]
  outcome: inactive
[14]
  outcome: inactive
[15]
  outcome: inactive
[3]
  outcome: inactive
[4]
  outcome: inactive
[5]
  outcome: inactive
[7]
  outcome: inactive
[18]
  AC50: 76.8 µM (active)
[11]
  outcome: inactive
[12]
  outcome: inactive

## COc1c2occc2cc2ccc(=O)oc12
[19]
  outcome: inactive
[14]
  outcome: inactive
[4]
  outcome: inactive
[6]
  outcome: inactive
[7]
  outcome: inactive
[8]
  outcome: inactive
[9]
  outcome: inactive
[10]
  outcome: inactive
[18]
  outcome: inactive
[11]
  outcome: inactive
[12]
  outcome: inactive

## COC(=O)/C=C\C(=O)OC
[19]
  outcome: inactive
[15]
  outcome: inactive
[3]
  outcome: inactive
[17]
  outcome: inactive
[4]
  outcome: inactive
[8]
  outcome: inactive
[10]
  outcome: inactive
[18]
  AC50: 76.9 µM (active)

## O=C(O)/C=C/C(=O)O
[14]
  outcome: inactive
[15]
  outcome: inactive
[3]
  outcome: inactive
[17]
  outcome: inactive
[4]
  outcome: inactive
[6]
  outcome: inactive
[18]
  outcome: inactive
[11]
  outcome: inactive
[12]
  outcome: inactive

## CCCCn1cc[n+](C)c1
[3]
  outcome: inactive
[16]
  outcome: inactive

## CCCCNC(N)=O
[19]
  outcome: inactive
[13]
  outcome: inactive
[1]
  outcome: inactive
[2]
  outcome: inactive
[14]
  outcome: inactive
[15]
  outcome: inactive
[16]
  outcome: inactive
[4]
  outcome: inactive
[5]
  outcome: inactive
[6]
  outcome: inactive
[7]
  outcome: inactive
[8]
  outcome: inactive
[9]
  outcome: inactive
[10]
  outcome: inactive

## CN(C)N=Nc1ccccc1
[14]
  outcome: inactive
[3]
  outcome: inactive
[16]
  outcome: inactive
[4]
  outcome: inactive
[20]
  outcome: inactive
[7]
  outcome: inactive
[9]
  outcome: inactive
[10]
  outcome: inactive

## CC[N+](CC)(CC(=O)Nc1c(C)cccc1C)Cc1ccccc1
[14]
  outcome: inactive
[3]
  outcome: inactive
[17]
  outcome: inactive
[4]
  outcome: inactive
[5]
  outcome: inactive
[6]
  outcome: inactive
[18]
  outcome: inactive

## O=C(C(=O)c1ccccc1)c1ccccc1
[2]
  outcome: inactive
[7]
  outcome: inactive
[11]
  outcome: inactive
[12]
  outcome: inactive

## CC(C)(C)NC(=O)[C@@H]1CN(Cc2cccnc2)CCN1C[C@@H](O)C[C@@H](Cc1ccccc1)C(=O)N[C@H]1c2ccccc2C[C@H]1O
[13]
  outcome: inactive
[2]
  outcome: inactive
[15]
  AC50: 13.4 µM (active)
[3]
  outcome: inactive
[16]
  outcome: inactive
[20]
  outcome: inactive
[7]
  outcome: inactive
[9]
  AC50: 33.2 µM (active)
  outcome: inactive
[10]
  AC50: 37.5 µM (active)

## CCO[Si](OCC)(OCC)c1ccccc1
[13]
  outcome: inactive
[14]
  outcome: inactive
[15]
  outcome: inactive
[4]
  outcome: inactive
[8]
  outcome: inactive
[10]
  outcome: inactive
[18]
  outcome: inactive

## CN(C)CCC(c1ccc(Cl)cc1)c1ccccn1 (stereo not given)
[14]
  outcome: inactive
[16]
  outcome: inactive
[9]
  outcome: inactive
[10]
  outcome: inactive
[18]
  outcome: inactive
[11]
  outcome: inactive
[12]
  outcome: inactive
